From PubChem BioAssay
The list is not random: actives were taken first. Their share in the collection is about 0.72%.
CtBP-E1A blk = qHTS Assay for Inhibitors of the CtBP/E1A Interaction. CtBP / adenovirus E1A interaction (AlphaScreen). AlphaScreen GST-E1A/His-CtBP binding, 1536-well; active compounds read low. activity change, % (test concentration not listed). hit rate 0.49% among 340,000. AID 651724, 2012; in the data active = activity change below about -65%; inconclusive = mostly about -30% to -63%
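AlphaScreen with 125 nM GST-E1A and 125 nM His-CtBP (5X stocks) in Tris pH 8.0, 300 mM NaCl, BSA, Tween 20, TCEP. Compounds preincubated 2 h at 37 deg C, then glutathione donor/nickel acceptor beads added for 1 h at 37 deg C in dark.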
RGS4 inhibitor = Inhibitors of Regulator of G Protein Signaling (RGS) 4: qHTS; Regulator of G-protein signaling 4 (Homo sapiens), P49798; Transcreener GDP fluorescence polarization, RGS4-accelerated GTP hydrolysis; Potency, µM (top dose mostly 114 µM), inactives show at the top dose activity change, negative = inhibition, hits mostly inhibitors; hit rate 0.039% among 390,000; AID 504845, 2011; note: potency is the fitted concentration of half-maximal effect; nearly all actives have a fitted effect of over 75% in size
Target sequence (P49798 whole entry, looked up): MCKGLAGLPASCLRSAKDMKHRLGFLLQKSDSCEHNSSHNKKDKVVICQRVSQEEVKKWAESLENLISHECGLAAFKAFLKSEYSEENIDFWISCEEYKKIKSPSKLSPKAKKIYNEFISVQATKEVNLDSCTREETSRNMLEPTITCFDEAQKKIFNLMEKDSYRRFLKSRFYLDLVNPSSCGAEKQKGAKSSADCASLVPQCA
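MLSMR compounds (23 nl, pin-transferred) preincubated 10 min at room temperature with a 500nM (2x) first reagent, then RGS4 at 900nM (2x) plus Transcreener GDP mix added; fluorescence polarization (620/688 nm) read before and after 90 min at 30 °C.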
USP2a block = qHTS Assay for Inhibitors of Ubiquitin-specific Protease USP2a Using CHOP2 as the Reporter; hit rate 0.01% among 330,000; AID 463254, 2010; Potency, µM (highest dose often 38.3 µM), for inactives: at the top dose activity change, negative = inhibition, usual class: inhibitors; Ubiquitin carboxyl-terminal hydrolase 2 (Homo sapiens), O75604; USP2 core, Ub-CHOP2 coupled fluorogenic reporter, 485/531;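 note: potency is the fitted concentration of half-maximal effect; plate controls were DMSO wells for no effect and full inhibition by NEM control for full effect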
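Deubiquitinase activity read as fluorescence (485/531 nm) after Ub-CHOP2 cleavage activates the enterokinase reporter on its substrate; USP2 core 10nM, Ub-CHOP2 and substrate 25nM each, 30min compound preincubation then 60min RT; data normalized to NEM, curves fitted.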
Six1-Eya2 blk = qHTS Assay for Inhibitors of the Six1/Eya2 Interaction | AID 651725, 2012 | AlphaScreen GST-Six1/His-Eya2 binding, biochemical; active compounds read low | Homeobox protein SIX1 (Homo sapiens) + Protein phosphatase EYA2 (Homo sapiens), … | activity change, % (no concentration beside the values) | hit rate 0.56% among 360,000; in the data active = activity change below about -65%; inconclusive = mostly about -30% to -63%
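Homogeneous AlphaScreen proximity assay pairing GST-Six1 with His-tagged Eya2 (added as 5X mix: 250 nM and 500 nM) in 50 mM Tris pH 8.0, 300 mM NaCl, 1 mM TCEP. Glutathione donor and nickel acceptor beads; 1 h, 37 °C, dark.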
Eya2 inh = qHTS Assay for Inhibitors of the Phosphatase Activity of Eya2 | AID 488837, 2010 | Potency, µM (highest dose often 76.9 µM), without a hit: at the top dose activity, negative = inhibition, hits mostly inhibitors | recombinant Eya2, OMFP fluorescence dephosphorylation (OMFP is methylfluorescein phosphate) | Protein phosphatase EYA2 (Homo sapiens), O00167 | hit rate 0.006% among 330,000; note: potency is the fitted concentration of half-maximal effect
Target sequence (O00167 whole entry, looked up): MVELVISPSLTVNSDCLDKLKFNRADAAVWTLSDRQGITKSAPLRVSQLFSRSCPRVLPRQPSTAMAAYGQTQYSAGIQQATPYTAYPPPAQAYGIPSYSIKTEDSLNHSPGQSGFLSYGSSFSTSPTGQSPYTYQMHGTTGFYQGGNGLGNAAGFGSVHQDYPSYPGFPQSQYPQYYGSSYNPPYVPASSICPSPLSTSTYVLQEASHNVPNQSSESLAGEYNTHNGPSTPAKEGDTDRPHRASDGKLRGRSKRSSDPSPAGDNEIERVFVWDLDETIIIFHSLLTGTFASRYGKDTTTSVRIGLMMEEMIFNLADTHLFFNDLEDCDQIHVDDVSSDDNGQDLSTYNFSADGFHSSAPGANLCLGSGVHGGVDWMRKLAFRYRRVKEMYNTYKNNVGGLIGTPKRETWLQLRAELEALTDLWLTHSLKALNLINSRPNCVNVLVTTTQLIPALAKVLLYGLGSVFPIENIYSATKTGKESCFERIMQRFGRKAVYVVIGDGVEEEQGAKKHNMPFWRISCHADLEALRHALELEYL
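Eya2 protein (added as 0.2 uM solution) was preincubated with compound for 10 min at ambient temperature in 50 mM HEPES pH 7.5, 50 mM NaCl, 5 uM MgCl2, 0.05% BSA, 1 mM DTT. OMFP (added at 50 uM) then reacted 10 min; fluorescence read at 485/525 nm.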
PI4K2A inh = qHTS for small molecular inhibitors of PI4K2A. Phosphatidylinositol 4-kinase type 2-alpha (Homo sapiens), Q9BTU6. purified PI4K2A, ADP-Glo luminescence, 1 h; active compounds read low. activity change, negative = inhibition, % at 76.9 µM. hit rate 0.13% among 420,000; in the data active = activity change below about -50%; inconclusive = mostly about -30% to -49%;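 note: -100% = wells without enzyme as full effect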
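In this quantitative HTS, ADP production by PI4K2A was quantified luminescently after 1 h at ambient temperature; 100 microM adenosine served as plate-quality control.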
Starred values were filed as active, the others as inactive; i = inactive; ? = inconclusive; / = no result given; [ ] = another dose, or the depositor's remark. Unless noted, calls come from the whole dose curve; as a rule, active = well fitted curve in the direction sought with a large enough effect; inconclusive = small, poorly fitted or top-dose-only effect, or another doubt; inactive = no such curve, though single readings can be large; an effect the other way counts as inactive or inconclusive. Unless noted, % is set by controls: 0 for no effect and ±100 for the full control effect.

SMILES	CtBP-E1A blk	RGS4 inhibitor	USP2a block	Six1-Eya2 blk	Eya2 inh	PI4K2A inh
CCOc1ncc(F)c(=O)[nH]1	/	/	/	/	/	0
Cc1c(CCC(=O)NCC(=O)O)c(=O)oc2cc3occ(-c4ccccc4)c3cc12	-25	5%	-1%	?	-28%	-13
O=C(O)c1ccc(Nc2nc3ccccc3nc2NS(=O)(=O)c2cccs2)cc1	-4	14%[56.9 µM]	-1%	6	7%	-6
COc1ccc(-c2nc3ccccn3c2Cl)cc1	3	-12%	1%	-3	9%	-52*
Cc1ccccc1CNC(=O)C1CCCN(c2ncccn2)C1 (stereo unspecified)	/	/	/	/	/	-7
CSC1=NSC2=NC(=O)/C(=C/c3coc4ccccc4c3=O)C(=N)N12	-25	?	?	-27	?	-9
COc1ccc([N+](=O)[O-])cc1/C=N/NC(=O)CNC(=O)c1cccc(F)c1	-70*	1%	2%	?	3%	-1
Cn1cc(C(=O)N/N=C/c2c(O)ccc3ccccc23)ccc1=O	/	-54%	0%	-89*	0%	0
CCOC(=O)Cn1c(=O)n(CC2CCCO2)c2nc(-c3ccccc3OC)nc(C(N)=O)c21 (stereo unspecified)	/	5%	/	/	/	-5
Cc1ccc(OCC(=O)Nc2ccc(OCc3cc(=O)n4cccc(C)c4n3)cc2)cc1C	/	11%	/	/	/	-3
Cc1c(CCC(=O)O)c(=O)oc2cc3occ(-c4ccc(Br)cc4)c3cc12	?	-5%	0%	?	-5%	-7
COc1ccc(CNC(=O)C2Cc3c(-c4ccccc4Oc4ccccc4)ccnc3O2)cc1OC (stereo unspecified)	-8	/	/	-14	/	1
CCOC(=O)c1cccc(NC(=O)CC(c2cc(OC)c(OC)c(OC)c2)N2Cc3ccccc3C2=O)c1 (stereo unspecified)	/	-5%	/	/	/	3
Cc1n[nH]c(=S)n(/N=C/c2cccc([N+](=O)[O-])c2)c1=O	-66*	-7%	0%	?	-7%	4
CC1=C(c2ccccc2)C(O)(c2ccccc2)C(C)C1=O (stereo unspecified)	0	-10%	/	6	/	0
CCOc1cc(/C=N/NC(=O)c2cccs2)cc([N+](=O)[O-])c1O	/	-34%	0%	-87*	-19%	-5
O=C(c1ccc(-c2nc3ccccc3s2)s1)N1CCOCC1	4	1%	-1%	6	2%	-66*
Cc1nc2ccc3nc(NC(=O)C4COc5ccccc5O4)sc3c2s1 (stereo unspecified)	0	-17%	2%	-3	-28%	0
CC(C)CCn1c(O)c(N=Nc2ccccn2)c2ccccc21	12	5%	3%	16	-10%	0
COc1cc(/C=N/Nc2nc(C)nc3c2cnn3-c2ccccc2)ccc1O	-77*	13%	0%	-67*	-6%	-7
N#CC1=C(N)Oc2c(ccc3cccnc23)C1c1ccccc1 (stereo unspecified)	?	15%	1%	7	-1%	-5
CN1CCN(C(c2ccc(Cl)cc2)c2cc(Cl)c3cccnc3c2O)CC1 (stereo unspecified)	-80*	?	-12%	?	-1%	13
CCOC(=O)c1c(S(=O)(=O)N2CCCC(C(=O)Nc3cccc(CC)c3)C2)c(C)n(CC)c1C (stereo unspecified)	/	10%	/	/	/	-2
Nc1ccc(-c2nc3ccc(N)cc3s2)cc1	-6	-52%	-5%	-10	-10%	-16
COc1ccc(S(=O)(=O)N(CC(=O)NCCSc2ccccc2)c2ccc(C)cc2)cc1	/	-3%	/	/	/	3
SMILES	CtBP-E1A blk	RGS4 inhibitor	USP2a block	Six1-Eya2 blk	Eya2 inh	PI4K2A inh
CCn1c(C(=O)N2CCC(C(=O)NCCc3ccc(OC)cc3OC)CC2)cc2sccc21	/	-19%	/	/	/	-3
COc1ccccc1NC(=O)CSc1n[nH]c(-c2ccccn2)n1	-90*	7%	3%	-95*	13%	-17
C/C(=N\NC(=O)C(C)Oc1ccc([N+](=O)[O-])cc1)c1ccccn1 (stereo unspecified)	-94*	-11%	-2%	-88*	-20%	-1
COc1ccc(C(NC(C)=O)c2cc(Cl)c3cccnc3c2O)cc1 (stereo unspecified)	-93*	21%	-2%	-83*	6%	0
CCOC(=O)Oc1ccc(CCNC(=O)[C@H](CCSC)NC(C)=O)cc1OC(=O)OCC	/	/	/	/	/	1
O=C(CN1C(=O)C2CCCCC2C1=O)Nc1nc(-c2ccccn2)cs1 (stereo unspecified)	-84*	-51%	-3%	-84*	6%	7
Cc1c(CCC(=O)O)c(=O)oc2cc3occ(-c4ccc(F)cc4)c3cc12	?	22%	-1%	?	-9%	-5
O=C(Nc1nc(-c2ccccc2)cs1)C1COc2ccccc2O1 (stereo unspecified)	-11	13%	1%	-2	-15%	1
N#Cc1c(=O)c2nc(NCc3ccccc3)ncc2n2ccccc12	?	?	-1%	-66*	4%	-4
O=C(CSc1nc(-c2ccccc2)nc2c1Cc1ccccc1O2)Nc1ccc(C(=O)O)cc1	-5	?	-8%	-81*	0%	-1
CN(C)c1ccc(NC(=O)Cn2nnc3sc4c(c3c2=O)CCC(C(C)(C)C)C4)cc1 (stereo unspecified)	/	-5%	/	/	/	-13
CC(C)C(=O)NC(c1ccc(Cl)cc1Cl)c1ccc2cccnc2c1O (stereo unspecified)	/	-7%	0%	-14	-2%	0
Cc1ccnc(NC(c2ccccc2F)c2ccc3cccnc3c2O)c1 (stereo unspecified)	/	-14%	/	/	/	2
COc1ccc(S(=O)(=O)NNC(=O)C(=O)NNc2ccccn2)cc1	?	1%	-1%	-91*	-23%	13
O=C(N/N=C/c1cccs1)c1cccc2cc[nH]c12	-7	-20%	2%	-5	25µM*	-4
c1ccc(-c2cncnc2)nc1	-17	-9%	2%	14	16%	-2
c1ccc(Nc2ccccc2Nc2ccccn2)nc1	-2	-1%	4%	-6	0%	-3
CC(=O)/C(=N\Nc1ccccc1Cl)Sc1cccc2cccnc12	-92*	2%	1%	-89*	3%	4
COc1ccc(/C=N/NC(=O)C(=O)Nc2ccccn2)cc1OC	0	-6%	0%	1	-4%	7
CCN1/C(=C/c2ccc3ccccc3[n+]2CC)C=Cc2ccccc21	?	-15%	-15%	-70*	-43%	-16
